# Test results taken from PubChem BioAssay (EPA / NIEHS).
# Inconclusive results are not listed. The source made the active and inactive calls. Rule for the calls: active = hit-call score of the fitted dose curve at least 0.9, where 1 is the maximum; inconclusive = response in the unintended direction; inactive = score below 0.9.
# Columns and labels:
# [1] = target: chimpanzee Androgen Receptor (AR), AR (gene 747460) (UniProt O97775); experiment: NVS_NR_cAR: NovaScreen (NVS) Nuclear Receptor Binding Assay for chimpanzee Androgen Receptor (AR) (AID 2283346);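 note: radioligand displacement from AR measured by scintillation counting in a cell-free assay; a loss of bound radioligand signal versus DMSO counts as binding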
# chimpanzee Androgen Receptor (AR), AR (gene 747460), sequence (O97775 whole entry, looked up): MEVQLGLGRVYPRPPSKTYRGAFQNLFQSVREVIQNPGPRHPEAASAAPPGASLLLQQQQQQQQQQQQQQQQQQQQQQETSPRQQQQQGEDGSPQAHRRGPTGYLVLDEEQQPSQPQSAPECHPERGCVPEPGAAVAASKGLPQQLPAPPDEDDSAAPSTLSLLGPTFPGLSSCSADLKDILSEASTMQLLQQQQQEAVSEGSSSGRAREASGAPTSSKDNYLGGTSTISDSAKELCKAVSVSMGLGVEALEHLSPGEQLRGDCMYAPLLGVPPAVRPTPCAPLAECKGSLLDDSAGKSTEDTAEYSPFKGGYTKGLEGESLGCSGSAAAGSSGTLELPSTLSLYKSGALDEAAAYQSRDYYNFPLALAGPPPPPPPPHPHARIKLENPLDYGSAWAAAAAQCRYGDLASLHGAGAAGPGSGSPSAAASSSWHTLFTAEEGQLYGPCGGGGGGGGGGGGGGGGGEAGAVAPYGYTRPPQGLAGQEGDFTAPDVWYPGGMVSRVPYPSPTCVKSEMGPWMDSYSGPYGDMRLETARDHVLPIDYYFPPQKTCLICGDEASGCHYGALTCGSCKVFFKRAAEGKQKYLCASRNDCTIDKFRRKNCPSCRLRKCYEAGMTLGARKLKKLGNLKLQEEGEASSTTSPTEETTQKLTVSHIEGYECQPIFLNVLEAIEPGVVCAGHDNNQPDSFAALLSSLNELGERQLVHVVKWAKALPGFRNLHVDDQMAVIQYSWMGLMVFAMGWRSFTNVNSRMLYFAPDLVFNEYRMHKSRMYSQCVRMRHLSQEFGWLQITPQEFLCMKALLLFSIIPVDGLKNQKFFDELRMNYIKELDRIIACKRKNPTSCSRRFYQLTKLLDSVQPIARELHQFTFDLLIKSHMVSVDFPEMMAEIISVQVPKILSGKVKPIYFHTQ
# Outline: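 Cell-free competition binding with insect-cell (Sf9/Sf21) extracted chimpanzee AR; scintillation signal from lysate at 72 h. Screened in duplicate at 25 uM, then concentration-response for actives; fitting relative to DMSO.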
# [2] = target: Androgen Receptor/SRC-1 Co-activator, AR (gene 367) (UniProt P10275); experiment: OT_AR_ARSRC1_0960: Odyssey Thera (OT) 16-hour HEK293T Protein-Complementation Assay for Androgen Receptor/SRC-1 Co-activator (AID 2283353);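 note: actives raise the signal above DMSO so potency reflects increased AR and SRC-1 complex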
# Androgen Receptor/SRC-1 Co-activator, AR (gene 367), sequence (P10275 whole entry, looked up, the tested form may be a part): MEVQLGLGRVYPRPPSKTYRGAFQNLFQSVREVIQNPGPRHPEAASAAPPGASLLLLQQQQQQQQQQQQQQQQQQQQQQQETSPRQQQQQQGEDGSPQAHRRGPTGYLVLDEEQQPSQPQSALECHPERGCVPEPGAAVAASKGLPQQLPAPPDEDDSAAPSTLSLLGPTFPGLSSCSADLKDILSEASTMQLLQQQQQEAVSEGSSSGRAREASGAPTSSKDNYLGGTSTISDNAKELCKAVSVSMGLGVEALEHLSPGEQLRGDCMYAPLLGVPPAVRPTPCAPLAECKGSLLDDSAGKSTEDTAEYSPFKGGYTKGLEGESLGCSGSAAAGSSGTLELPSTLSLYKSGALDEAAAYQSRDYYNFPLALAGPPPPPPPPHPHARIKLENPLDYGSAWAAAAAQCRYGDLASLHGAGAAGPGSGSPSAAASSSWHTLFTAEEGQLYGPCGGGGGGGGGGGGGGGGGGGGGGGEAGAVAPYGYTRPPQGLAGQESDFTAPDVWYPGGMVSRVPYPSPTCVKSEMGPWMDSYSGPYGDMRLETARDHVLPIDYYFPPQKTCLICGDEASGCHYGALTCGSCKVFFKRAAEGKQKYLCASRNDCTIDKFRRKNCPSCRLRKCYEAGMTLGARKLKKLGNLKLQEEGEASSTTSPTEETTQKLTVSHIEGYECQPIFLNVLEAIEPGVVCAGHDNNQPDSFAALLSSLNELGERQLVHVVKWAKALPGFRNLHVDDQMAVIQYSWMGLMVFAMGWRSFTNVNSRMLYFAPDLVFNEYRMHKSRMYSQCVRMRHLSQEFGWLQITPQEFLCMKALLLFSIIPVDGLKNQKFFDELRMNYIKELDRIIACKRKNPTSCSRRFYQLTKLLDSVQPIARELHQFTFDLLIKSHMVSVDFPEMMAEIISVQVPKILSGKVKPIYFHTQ
# Outline: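 Stable HEK293T line carries AR and SRC-1 each linked to a Venus fragment; chemicals are applied for 16 h, cells imaged at two wavelengths, and the 488 nm nucleus/cytoplasm ratio is taken as the signal, rising relative to DMSO.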
# [3] = target: Androgen Receptor/SRC-1 Co-activator, AR (gene 367) (UniProt P10275); experiment: OT_AR_ARSRC1_0480: Odyssey Thera (OT) 8-hour HEK293T Protein-Complementation Assay for Androgen Receptor/SRC-1 Co-activator (AID 2283354);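 note: hits raise the complementation signal above DMSO so AC50 marks enhancers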
# Outline: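 Reconstituted split-Venus YFP signal from AR–SRC-1 interaction, read by imaging 8 h post-dose in stable HEK293T lines. The 488 nm nucleus-to-cytoplasm ratio (≥400 cells/image) was fitted upward against DMSO.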
# [4] = target: Estrogen receptor beta (Homo sapiens) (UniProt Q92731); experiment: OT_ER_ERbERb_0480: Odyssey Thera (OT) 8-hour HEK293T Protein-Complementation Assay for Estrogen Receptor-beta/-beta Homodimer (AID 2283357);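 note: active means signal gain over DMSO baseline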
# Estrogen receptor beta (Homo sapiens), sequence (Q92731 whole entry, looked up, the tested form may be a part): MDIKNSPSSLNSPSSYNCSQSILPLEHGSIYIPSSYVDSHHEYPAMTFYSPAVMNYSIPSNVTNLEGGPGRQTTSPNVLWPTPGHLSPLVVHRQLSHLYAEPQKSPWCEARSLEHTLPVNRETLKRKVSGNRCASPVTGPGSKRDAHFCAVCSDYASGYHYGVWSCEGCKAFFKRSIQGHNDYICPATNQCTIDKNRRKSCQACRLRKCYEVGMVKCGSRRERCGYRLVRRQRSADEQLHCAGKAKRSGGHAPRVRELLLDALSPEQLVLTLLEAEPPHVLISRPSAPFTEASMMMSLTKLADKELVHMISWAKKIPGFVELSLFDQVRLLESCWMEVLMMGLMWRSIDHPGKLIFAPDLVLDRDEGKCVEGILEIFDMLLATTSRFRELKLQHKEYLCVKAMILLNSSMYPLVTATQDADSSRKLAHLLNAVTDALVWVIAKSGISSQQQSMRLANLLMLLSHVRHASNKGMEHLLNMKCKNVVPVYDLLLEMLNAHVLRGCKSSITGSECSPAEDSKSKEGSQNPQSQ
# Outline: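 ER-beta LBD homodimer PCA stably expressed in HEK293T; 8 h compound exposure, then formaldehyde fixation and Draq5 staining. Gain in nuclear/cytoplasmic fluorescence intensity versus DMSO vehicle, read on laser scanning cytometer.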
# [5] = target: human Peroxisome Proliferator-activated Receptor alpha (PPARa), PPARA (gene 5465) (UniProt Q07869); experiment: NVS_NR_hPPARa: NovaScreen (NVS) Nuclear Receptor Binding Assay for human Peroxisome Proliferator-activated Receptor alpha (PPARa) (AID 2283359);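 note: activity means loss of TR-FRET signal versus DMSO baseline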
# human Peroxisome Proliferator-activated Receptor alpha (PPARa), PPARA (gene 5465), sequence (Q07869 whole entry, looked up): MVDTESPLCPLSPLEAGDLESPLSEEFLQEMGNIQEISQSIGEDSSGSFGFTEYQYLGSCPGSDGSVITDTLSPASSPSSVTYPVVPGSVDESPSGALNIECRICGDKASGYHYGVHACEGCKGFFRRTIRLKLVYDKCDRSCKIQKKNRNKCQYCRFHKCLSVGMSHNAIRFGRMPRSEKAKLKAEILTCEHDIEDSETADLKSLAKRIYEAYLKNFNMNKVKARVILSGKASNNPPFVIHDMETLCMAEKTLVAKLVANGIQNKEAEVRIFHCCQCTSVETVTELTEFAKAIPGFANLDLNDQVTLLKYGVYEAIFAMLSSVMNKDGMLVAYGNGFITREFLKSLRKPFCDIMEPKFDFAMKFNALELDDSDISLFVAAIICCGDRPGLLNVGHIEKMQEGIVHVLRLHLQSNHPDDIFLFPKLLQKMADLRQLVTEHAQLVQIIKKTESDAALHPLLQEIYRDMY
# Outline: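 Loss of TR-FRET binding signal relative to DMSO was measured 1 h after chemical addition to extracted receptor protein. Chemicals were first tested in duplicate at 25 uM, and actives were followed up in concentration series.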
# [6] = target: Retinoic acid receptor alpha (Homo sapiens) (UniProt P10276); experiment: NVS_NR_hRARa_Agonist: NovaScreen (NVS) Nuclear Receptor Binding Assay for human Retinoic Acid Alpha Receptor Agonism (RAR) (AID 2283361)
# Outline: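 Agonist-mode TR-FRET binding format using extracted protein, measured at 2 h post-dosing. Initial duplicate single-point screen at 25 uM preceded concentration series for actives; activity was normalized to DMSO baseline.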
# [7] = target: rat Androgen Receptor (AR), Ar (gene 24208) (UniProt P15207); experiment: NVS_NR_rAR: NovaScreen (NVS) Nuclear Receptor Binding Assay for rat Androgen Receptor (AR) (AID 2283366)
# Outline: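 Actives from a duplicate single-concentration (25 uM) primary run went on to concentration series. Displacement of radioligand was counted by filtration and scintillation, 18 h post-dose, using prostate extracts from testosterone-pretreated rats, with DMSO as baseline.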
# [8] = target: human Adenosine Transporter (Adot), SLC29A1 (gene 2030) (UniProt Q99808); experiment: NVS_TR_hAdoT: NovaScreen (NVS) Transporter Assay for human Adenosine Transporter (Adot) (AID 2283368)
# human Adenosine Transporter (Adot), SLC29A1 (gene 2030), sequence (Q99808 whole entry, looked up): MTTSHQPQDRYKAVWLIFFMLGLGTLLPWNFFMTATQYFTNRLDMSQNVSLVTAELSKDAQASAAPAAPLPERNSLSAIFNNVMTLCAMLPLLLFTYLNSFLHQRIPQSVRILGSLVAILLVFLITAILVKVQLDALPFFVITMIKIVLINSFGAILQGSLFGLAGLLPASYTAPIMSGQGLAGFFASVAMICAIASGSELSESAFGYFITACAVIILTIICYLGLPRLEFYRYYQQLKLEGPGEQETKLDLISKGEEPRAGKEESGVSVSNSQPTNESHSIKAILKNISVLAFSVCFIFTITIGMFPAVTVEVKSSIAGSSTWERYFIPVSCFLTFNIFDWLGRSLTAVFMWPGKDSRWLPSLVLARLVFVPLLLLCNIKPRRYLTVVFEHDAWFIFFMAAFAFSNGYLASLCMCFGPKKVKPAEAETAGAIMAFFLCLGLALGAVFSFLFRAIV
# Outline: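 Binding displacement on U937 extracted protein, read 1 h post-dose by filtration and scintillation counting. Primary duplicate test at 25 uM, then singleton concentration series with 50 uM top; DMSO baseline.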
# PGR (gene 5241) = PGR (gene 5241) (UniProt P06401); experiment: NVS_NR_hPR: NovaScreen (NVS) Nuclear Receptor Binding Assay for human Progestron Receptor (PR) (AID 2283360);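 note: active means loss of bound radioligand signal versus DMSO baseline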
# PGR (gene 5241), sequence (P06401 whole entry, looked up): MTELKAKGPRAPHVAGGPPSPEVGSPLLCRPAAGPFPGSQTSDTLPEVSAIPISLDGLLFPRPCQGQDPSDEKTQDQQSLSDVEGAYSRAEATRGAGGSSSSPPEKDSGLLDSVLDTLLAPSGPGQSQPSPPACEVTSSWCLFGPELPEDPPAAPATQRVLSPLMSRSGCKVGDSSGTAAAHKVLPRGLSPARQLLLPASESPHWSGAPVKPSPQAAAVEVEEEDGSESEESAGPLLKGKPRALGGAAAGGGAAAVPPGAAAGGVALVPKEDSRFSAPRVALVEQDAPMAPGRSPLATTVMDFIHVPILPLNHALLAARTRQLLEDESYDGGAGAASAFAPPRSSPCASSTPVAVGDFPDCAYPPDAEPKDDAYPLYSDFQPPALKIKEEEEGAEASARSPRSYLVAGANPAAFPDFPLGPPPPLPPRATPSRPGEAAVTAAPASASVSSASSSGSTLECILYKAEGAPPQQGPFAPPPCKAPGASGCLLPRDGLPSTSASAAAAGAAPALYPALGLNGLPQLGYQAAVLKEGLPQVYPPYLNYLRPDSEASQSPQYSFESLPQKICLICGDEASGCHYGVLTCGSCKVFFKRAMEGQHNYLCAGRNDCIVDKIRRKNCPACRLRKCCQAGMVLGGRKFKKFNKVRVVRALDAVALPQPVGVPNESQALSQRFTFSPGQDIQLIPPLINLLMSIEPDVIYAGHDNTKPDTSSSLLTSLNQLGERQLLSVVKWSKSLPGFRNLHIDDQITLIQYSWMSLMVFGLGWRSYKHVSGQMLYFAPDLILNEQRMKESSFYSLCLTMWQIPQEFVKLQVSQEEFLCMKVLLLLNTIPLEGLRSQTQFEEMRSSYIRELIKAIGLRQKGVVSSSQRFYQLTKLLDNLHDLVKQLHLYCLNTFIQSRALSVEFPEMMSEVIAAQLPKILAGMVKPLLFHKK
# Outline: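 T47D-derived receptor preparation, cell-free, with tritiated or iodinated radioligand displacement measured by scintillation 18 h post-dosing. Single 25 uM duplicate screen, then concentration series; signal loss relative to DMSO.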
# [9] = target: Estrogen receptor (Homo sapiens) (UniProt P03372); experiment: OT_ER_ERaERa_1440: Odyssey Thera (OT) 24-hour HEK293T Protein-Complementation Assay for Estrogen Receptor-alpha/-alpha Homodimer (AID 2283349);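 note: hits raise fluorescence above DMSO for agonists and antagonists alike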
# Estrogen receptor (Homo sapiens), sequence (P03372 whole entry, looked up, the tested form may be a part): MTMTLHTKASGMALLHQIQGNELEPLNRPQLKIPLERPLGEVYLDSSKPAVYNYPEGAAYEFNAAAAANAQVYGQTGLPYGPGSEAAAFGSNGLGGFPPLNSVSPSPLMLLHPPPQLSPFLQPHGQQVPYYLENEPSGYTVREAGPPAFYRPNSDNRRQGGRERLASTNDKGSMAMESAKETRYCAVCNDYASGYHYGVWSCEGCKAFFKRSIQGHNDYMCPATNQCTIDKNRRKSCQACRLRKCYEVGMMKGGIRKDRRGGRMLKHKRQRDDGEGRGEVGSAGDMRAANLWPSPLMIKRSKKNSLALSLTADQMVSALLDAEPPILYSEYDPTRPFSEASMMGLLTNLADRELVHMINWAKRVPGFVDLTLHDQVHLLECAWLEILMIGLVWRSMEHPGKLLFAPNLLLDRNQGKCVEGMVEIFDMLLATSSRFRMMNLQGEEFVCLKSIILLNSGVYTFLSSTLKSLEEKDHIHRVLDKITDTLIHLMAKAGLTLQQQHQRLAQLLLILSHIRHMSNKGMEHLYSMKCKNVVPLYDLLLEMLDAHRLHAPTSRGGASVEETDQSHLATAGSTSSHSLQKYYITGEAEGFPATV
# Outline: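 HEK293T, stable ERα LBD (aa 310-547) homodimer PCA; 24 h compound exposure; mean fluorescence intensity (nuclear for agonists, nuclear plus cytoplasmic for antagonists) vs vehicle; positive fitting direction, DMSO baseline.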
# [10] = target: Bile acid receptor (Homo sapiens) (UniProt Q96RI1); experiment: NVS_NR_hFXR_Antagonist: NovaScreen (NVS) Nuclear Receptor Binding Assay for human Farnesoid X Receptor Antagonism (FXR) (AID 2283350)
# Outline: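 Antagonist-format time-resolved FRET binding assay with extracted human receptor protein, read 1 hour after compound addition. Compounds first screened at 25 uM in duplicate, then actives tested in concentration series, with loss of signal relative to DMSO.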
# [11] = target: Estrogen receptor (Homo sapiens) (UniProt P03372); experiment: OT_ER_ERaERa_0480: Odyssey Thera (OT) 8-hour HEK293T Protein-Complementation Assay for Estrogen Receptor-alpha/-alpha Homodimer (AID 2283351);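 note: rise in fluorescence from reassembled reporter fragments on ERα LBD homodimer in nucleus or whole cell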
# Outline: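 Cells were treated for 8 hours, then imaged on a laser scanning plate cytometer. Complementation of reporter fragments fused to the human ERα ligand-binding domain (residues 310-547) in HEK293T gave fluorescence, and gain of signal over vehicle was fitted.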
# [12] = target: T1, Estrogen receptor (Homo sapiens) + Estrogen receptor beta (Homo sapiens) (UniProt P03372+Q92731); experiment: OT_ER_ERaERb_0480: Odyssey Thera (OT) 8-hour HEK293T Protein-Complementation Assay for Estrogen Receptor-alpha/-beta Heterodimer (AID 2283352)
# T1 sequence (P03372 whole entry, looked up, the tested form may be a part): as above
# T1 sequence (Q92731 whole entry, looked up, the tested form may be a part): as the sequence (Q92731 whole entry, looked up, the tested form may be a part) above
# Outline: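 HEK293T cells expressing ER-alpha/ER-beta LBD fusions to complementary reporter fragments were dosed with compound for 8 hours. Heterodimer formation was read as increased nuclear (agonist) or nuclear plus cytoplasmic (antagonist) mean fluorescence intensity versus DMSO vehicle.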
# [13] = target: T1, Estrogen receptor (Homo sapiens) + Estrogen receptor beta (Homo sapiens); experiment: OT_ER_ERaERb_1440: Odyssey Thera (OT) 24-hour HEK293T Protein-Complementation Assay for Estrogen Receptor-alpha/-beta Homodimer (AID 2283356);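 note: heteromer of ER alpha and ER beta binding domains; hits raise reporter fluorescence and both agonists and antagonists give an increase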
# Outline: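 HEK293T cells stably expressing a PCA pair of ERα LBD (aa 310-547) and ERβ LBD (aa 263-489) were dosed for 24 h. Fluorescence intensity increase versus DMSO vehicle was fitted as gain-of-signal.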
# [14] = target: guinea pig Sigma Receptor, Non-selective Binding, SIGMAR1 (gene 100135589) (UniProt Q60492); experiment: NVS_OR_gSIGMA_NonSelective: NovaScreen (NVS) Nuclear Receptor Binding Assay for guinea pig Sigma Receptor, Non-selective Binding (AID 2283367)
# Outline: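 Guinea pig brain membrane sigma sites were labelled with a radioligand, and bound radioactivity was counted after filtration 1 h post-dose. Compounds were screened at 25 uM in duplicate, then retested as concentration series when active.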
structure (smiles),measurement,setting,value
CCOc1cccc(-n2cc(C(=O)N3CCN(c4cc(C(=O)O)c5ccccc5c4)CC3)nc2-c2ccc(C)cc2)c1,AC50,[1],20.4 µM (active)
same,AC50,[2],23.9 µM (active)
same,outcome,[3],inactive
same,outcome,[4],inactive
same,outcome,[5],inactive
same,AC50,[6],16.2 µM (active)
same,AC50,[7],13.5 µM (active)
same,AC50,[8],14.8 µM (active)
O=C(O)c1cc(N=Nc2ccc(S(=O)(=O)Nc3ccccn3)cc2)ccc1O,AC50,[1],5.35 µM (active)
same,outcome,[4],inactive
same,AC50,PGR (gene 5241),36.5 µM (active)
CCc1cc(SCc2sc(-c3ccc(C(F)(F)F)cc3)nc2CN2CCN(c3ccc(OC)cc3)CC2)ccc1OCC(=O)O,AC50,[1],29 µM (active)
same,AC50,[5],3.61 nM (active)
same,outcome,PGR (gene 5241),inactive
same,AC50,[8],10.8 µM (active)
O=C(O)c1cccc(N(Cc2cccnc2)c2ccc(OC(F)F)c(OC(F)F)c2)c1,AC50,[1],2.81 µM (active)
same,AC50,[2],37.1 µM (active)
same,outcome,[3],inactive
same,outcome,[4],inactive
same,AC50,PGR (gene 5241),4.96 µM (active)
same,outcome,[7],inactive
COC(=O)c1c(Cl)c(Cl)c(C(=O)OC)c(Cl)c1Cl,outcome,[9],inactive
same,outcome,[10],inactive
same,outcome,[11],inactive
same,outcome,[12],inactive
same,AC50,[13],50 µM (active)
same,AC50,[4],50 µM (active)
COC(=O)c1ccccc1O,outcome,[9],inactive
same,outcome,[12],inactive
same,outcome,[13],inactive
same,outcome,[4],inactive
O=c1n(CC2CO2)c(=O)n(CC2CO2)c(=O)n1CC1CO1 (configuration not stated),outcome,[9],inactive
same,outcome,[11],inactive
same,outcome,[12],inactive
same,outcome,[13],inactive
same,outcome,[4],inactive
COCCOCCOCCOC,outcome,[4],inactive
O=c1[nH]c2ccc(S(=O)CCN3CCC(Cc4ccc(F)cc4)CC3)cc2o1 (configuration not stated),outcome,[9],inactive
same,outcome,[11],inactive
same,outcome,[13],inactive
same,outcome,PGR (gene 5241),inactive
same,AC50,[14],339 nM (active)
CCNc1ccccc1,outcome,[2],inactive
same,outcome,[3],inactive
same,outcome,[4],inactive
CC1(C)C(=O)N(Br)C(=O)N1Br,outcome,[2],inactive
same,outcome,[3],inactive
same,outcome,[4],inactive
CCCCCCCCO,outcome,[9],inactive
same,outcome,[11],inactive
same,outcome,[12],inactive
same,outcome,[13],inactive
same,outcome,[4],inactive
CCCC(=O)OCC,outcome,[9],inactive
same,outcome,[12],inactive
same,outcome,[13],inactive
same,outcome,[4],inactive
CC(C)CCO,outcome,[9],inactive
same,outcome,[11],inactive
same,outcome,[12],inactive
same,outcome,[13],inactive
same,outcome,[4],inactive
C=CC(=C)CCC=C(C)C,outcome,[9],inactive
same,outcome,[11],inactive
same,outcome,[12],inactive
same,outcome,[13],inactive
same,outcome,[4],inactive
Fc1ccccc1[C@@H](F)COC1CCC(Nc2ncnc3[nH]ncc23)CC1 (some centres not stated),AC50,[2],33.2 µM (active)
same,AC50,[3],50 µM (active)
same,outcome,[4],inactive
same,outcome,[5],inactive
same,AC50,[8],5.08 µM (active)
